Inconclusive results are not listed. Calls of active or inactive are those of the source. Rule for the calls, unless noted: active = hit-call score of the fitted dose curve at least 0.9, where 1 is the maximum; inactive = score below 0.9.

Read-out in assay [1]: Interleukin-8 (IL8), CXCL8 (gene 3576)
In words: BSK_3C_IL8: BioMAP Diversity Plus: 3C Assay for Interleukin-8 (IL8) Biomarker Activity (AID 2283020). Conditions: primary human endothelial cells (HUVEC); actives raise or lower the signal. A digest of the protocol: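 Primary human umbilical vein endothelial cells (3C system) were exposed to test chemical for 24 h, then IL-8 was quantified by ELISA. Responses were fitted bidirectionally against DMSO vehicle as baseline.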

Read-out in assay [2]: Monokine induced gamma interferon (MIG), CXCL9 (gene 4283)
In words: BSK_3C_MIG: BioMAP Diversity Plus: 3C Assay for Monokine induced gamma interferon (MIG) Biomarker Activity (AID 2283021).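 For AC50: MIG protein level measured by immunoassay in the treated endothelial cultures.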 The settings on record: primary human endothelial cells (HUVEC); actives raise or lower the signal. Put shortly:
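Primary human umbilical vein endothelial cells in the 3C system were exposed to chemical for 24 h, after which MIG was quantified by ELISA. Activity was fitted bidirectionally against DMSO as negative control and baseline.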

A short description of assay [3]: BSK_3C_SRB: Viability Assessment in the BioMAP Diversity Plus: 3C Assay (AID 2283023).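 Note: fitted both ways against DMSO so a hit may be signal rise or drop.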 The settings on record: primary human endothelial cells (HUVEC). Put shortly:
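Primary human umbilical vein endothelial cells in the 3C system were read 24 h after compound dosing. Total protein was stained with 0.1% sulforhodamine B after 10% TCA fixation and read at 560 nm, with bidirectional fitting against DMSO as baseline.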

Read-out in assay [4]: Matrix Metallopeptidase 1 (MMP1), MMP1 (gene 4312)
Description: BSK_BE3C_MMP1: BioMAP Diversity Plus: BE3C Assay for Matrix Metallopeptidase 1 (MMP1) Biomarker Activity (AID 2283024). The settings on record: primary human bronchial epithelial cells; actives raise or lower the signal. Put shortly:
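Primary human bronchial epithelial cells were dosed with test chemicals, and MMP1 levels were measured by ELISA 24 h later. Data were fitted bidirectionally against DMSO as the negative control and activity baseline.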

The nature of assay [5]: BSK_3C_Vis: BioMAP Diversity Plus: 3C Assay for Morphology Visualization (AID 2283025).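 Note: fitted both ways so gain or loss versus DMSO counts.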 Conditions: primary human endothelial cells (HUVEC). A digest of the protocol: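 Human umbilical vein endothelial cells in the 3C system were imaged by light microscopy 24 h after chemical dosing to record cell morphology. Activity was fitted bidirectionally against DMSO as negative control and baseline; the endpoint serves as a background control.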

Read-out in assay [6]: Pselectin, SELP (gene 6403)
In words: BSK_4H_Pselectin: BioMAP Diversity Plus: 4H Assay for Pselectin Biomarker Activity (AID 2283026). Conditions: primary human endothelial cells (HUVEC); actives raise or lower the signal. Put shortly: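 Primary human umbilical vein endothelial cells were exposed to test chemical for 24 h, then cell-surface P-selectin was quantified by ELISA. Activity was fitted bidirectionally against DMSO as negative control and baseline.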

A short description of assay [7]: BSK_4H_SRB: Viability Assessment in the BioMAP Diversity Plus: 4H Assay (AID 2283027).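 For AC50: curves fitted both ways versus DMSO so AC50 may be loss or gain.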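 Note: cells exposed to compound for 24 h before staining.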 Conditions: primary human endothelial cells (HUVEC). Put shortly: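 Absorbance at 560 nm of SRB-stained total protein served as the viability read-out in confluent primary human umbilical vein endothelium 24 h after chemical treatment. Curves were fitted bidirectionally against DMSO as negative control.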

Assay [8] can be described thus: BSK_BE3C_SRB: Viability Assessment in the BioMAP Diversity Plus: BE3C Assay (AID 2283028).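 For AC50: fitted both ways so AC50 may mark signal gain or loss versus DMSO.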 The settings on record: primary human bronchial epithelial cells. A digest of the protocol: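 Human primary bronchial epithelial cells were exposed to test chemicals for 24 h. Total protein in parallel cultures was then measured by staining with 0.1% sulforhodamine B after 10% TCA fixation, with absorbance read at 560 nm. Activity was fitted bidirectionally against DMSO.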

Read-out in assay [9]: Thrombomodulin, THBD (gene 7056)
In words: BSK_3C_Thrombomodulin: BioMAP Diversity Plus: 3C Assay for Thrombomodulin Biomarker Activity (AID 2283029). Conditions: primary human endothelial cells (HUVEC); actives raise or lower the signal. Put shortly:
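Primary human umbilical vein endothelial cells (3C system) were exposed to chemical for 24 h, then thrombomodulin levels were measured by ELISA. Activity was fitted bidirectionally against the DMSO negative control as baseline.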

Read-out in assay [10]: Urokinase-type plasminogen activator receptor (uPAR), PLAUR (gene 5329)
In words: BSK_4H_uPAR: BioMAP Diversity Plus: 4H Assay for Urokinase-type plasminogen activator receptor (uPAR) Biomarker Activity (AID 2283030). The settings on record: primary human endothelial cells (HUVEC); actives raise or lower the signal. Put shortly: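 Primary human umbilical vein endothelial cells were exposed to chemical for 24 h before cell-surface uPAR was quantified by ELISA. Activity was fitted bidirectionally against the DMSO negative control baseline.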

Read-out in assay [11]: Vascular endothelial growth factor receptor 2 (Homo sapiens) (UniProt P35968)
In words: BSK_4H_VEGFRII: BioMAP Diversity Plus: 4H Assay for Vascular endothelial growth factor receptor 2 (VEGFR2) Biomarker Activity (AID 2283031).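 For AC50: cell-surface VEGFR2 protein level quantified by ELISA.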 Conditions: primary human endothelial cells (HUVEC); actives raise or lower the signal. A digest of the protocol: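 Primary human umbilical vein endothelial cells in the BioMAP 4H system were dosed with test chemical, and 24 h later VEGFRII was measured by ELISA. Activity was fitted bidirectionally against DMSO as negative control and baseline.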

Read-out in assay [12]: Human Leukocyte Antigen - DR isotype (HLADR), HLA-DRA (gene 3122)
Description: BSK_BE3C_HLADR: BioMAP Diversity Plus: BE3C Assay for Human Leukocyte Antigen - DR isotype (HLADR) Biomarker Activity (AID 2283032). Conditions: primary human bronchial epithelial cells; actives raise or lower the signal. A digest of the protocol:
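Human primary bronchial epithelial cells in the BE3C system were exposed to chemicals for 24 h, after which HLA-DR levels were quantified by ELISA. Activity was fitted bidirectionally, gain or loss of signal, against DMSO as negative control and baseline.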

Read-out in assay [13]: Vascular cell adhesion molecule 1 (VCAM1), VCAM1 (gene 7412)
Description: BSK_4H_VCAM1: BioMAP Diversity Plus: 4H Assay for Vascular cell adhesion molecule 1 (VCAM1) Biomarker Activity (AID 2283033).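 For outcome: cell-surface VCAM-1 protein measured by ELISA.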 The settings on record: primary human endothelial cells (HUVEC); actives raise or lower the signal. Put shortly: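 Primary human umbilical vein endothelial cells were exposed to chemicals for 24 h, after which VCAM-1 was quantified by ELISA. Responses were fitted bidirectionally against DMSO as negative control and activity baseline.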

Read-out in assay [14]: Interferon-gamma inducible Protein 10 (IP10), CXCL10 (gene 3627)
In words: BSK_BE3C_IP10: BioMAP Diversity Plus: BE3C Assay for Interferon-gamma inducible Protein 10 (IP10) Biomarker Activity (AID 2283034). Conditions: primary human bronchial epithelial cells; actives raise or lower the signal. A digest of the protocol: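 Human primary bronchial epithelial cells were exposed to chemicals for 24 hours, after which IP-10 levels were measured by ELISA. Data were fitted bidirectionally against DMSO, which served as the negative control and activity baseline.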

Read-out in assay [15]: Monokine induced gamma interferon (MIG), CXCL9 (gene 4283)
Description: BSK_BE3C_MIG: BioMAP Diversity Plus: BE3C Assay for Monokine induced gamma interferon (MIG) Biomarker Activity (AID 2283035).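 For outcome: MIG protein measured by ELISA in BE3C cultures after 24 h of dosing.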 Conditions: primary human bronchial epithelial cells; actives raise or lower the signal. Put shortly: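 MIG level was determined by ELISA after 24 h chemical treatment of primary human bronchial epithelial cells. Values were fitted bidirectionally with DMSO as the negative control and activity baseline.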

Read-out in assay [16]: Transforming growth factor beta 1 (TGFb1), TGFB1 (gene 7040)
In words: BSK_BE3C_TGFb1: BioMAP Diversity Plus: BE3C Assay for Transforming growth factor beta 1 (TGFb1) Biomarker Activity (AID 2283036). The settings on record: primary human bronchial epithelial cells; actives raise or lower the signal. A digest of the protocol: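 Human primary bronchial epithelial cells (BE3C system) were dosed with chemical and TGF-b1 levels measured by ELISA at 24 h. Activity was fitted bidirectionally relative to DMSO negative control as baseline.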

Read-out in assay [17]: Plasminogen activator inhibitor-1 (PAI1), SERPINE1 (gene 5054)
Description: BSK_BE3C_PAI1: BioMAP Diversity Plus: BE3C Assay for Plasminogen activator inhibitor-1 (PAI1) Biomarker Activity (AID 2283037). Conditions: primary human bronchial epithelial cells; actives raise or lower the signal. A digest of the protocol: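 Human primary bronchial epithelial cells were exposed to chemical for 24 h, then PAI-1 was quantified by ELISA. Activity was fitted bidirectionally relative to the DMSO negative control baseline.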

Read-out in assay [18]: urokinase plasminogen activator (uPA), PLAU (gene 5328)
In words: BSK_BE3C_uPA: BioMAP Diversity Plus: BE3C Assay for urokinase plasminogen activator (uPA) Biomarker Activity (AID 2283038).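 For outcome: uPA protein level quantified by ELISA in cell cultures; uPA read one day after compound addition.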 Conditions: primary human bronchial epithelial cells; actives raise or lower the signal. Put shortly:
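Human primary bronchial epithelial cells were exposed to chemical for 24 h, then uPA levels were measured by ELISA. Responses were fitted bidirectionally against DMSO as negative control and baseline. Parallel SRB staining of total protein gauged overt cytotoxicity.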

Read-out in assay [19]: Urokinase-type plasminogen activator receptor (uPAR), PLAUR (gene 5329)
Description: BSK_BE3C_uPAR: BioMAP Diversity Plus: BE3C Assay for Urokinase-type plasminogen activator receptor (uPAR) Biomarker Activity (AID 2283039).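 For outcome: cells exposed to compound for one day before measurement.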 The settings on record: primary human bronchial epithelial cells; actives raise or lower the signal. Put shortly:
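Primary human bronchial epithelial cells were dosed with chemical and harvested 24 h later; uPAR was quantified by ELISA. Activity was fitted bidirectionally against DMSO as negative control and baseline.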

For assay [20], the target named is human Vitamin D Receptor (VDR), VDR (gene 7421) (UniProt P11473). In words: ATG_VDR_TRANS: Attagene TRANS-FACTORIAL HepG2 Assay for human Vitamin D Receptor (VDR) (AID 2283022; active = hit-call score of the fitted dose curve at least 0.9, where 1 is the maximum). Put shortly: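 HepG2 cells were transiently transfected with multiple GAL4-UAS reporter units, so signal reflects exogenous chimeric receptor-Gal4 activity. After 24 h compound exposure, reporter mRNA was measured by RT-PCR, fluorescent labelling and capillary electrophoresis, fitted for gain of signal versus DMSO.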
Chain of human Vitamin D Receptor (VDR), VDR (gene 7421) (P11473 whole entry, looked up, the tested form may be a part): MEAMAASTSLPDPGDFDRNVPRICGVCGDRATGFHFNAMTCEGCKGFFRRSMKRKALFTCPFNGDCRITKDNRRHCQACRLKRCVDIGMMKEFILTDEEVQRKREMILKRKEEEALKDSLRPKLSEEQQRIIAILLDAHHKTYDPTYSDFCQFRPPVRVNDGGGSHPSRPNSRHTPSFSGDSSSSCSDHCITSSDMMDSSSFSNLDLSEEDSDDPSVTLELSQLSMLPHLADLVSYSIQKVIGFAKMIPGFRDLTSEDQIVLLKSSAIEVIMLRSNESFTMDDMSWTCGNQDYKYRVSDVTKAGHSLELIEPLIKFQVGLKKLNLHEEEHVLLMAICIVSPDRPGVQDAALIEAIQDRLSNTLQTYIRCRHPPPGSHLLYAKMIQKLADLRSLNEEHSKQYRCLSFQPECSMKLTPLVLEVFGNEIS

Broadly, the AC50 is the midpoint of the concentration-response curve, whichever way the signal moves. In the case of `Cc1cc(C)c(O)c(C(C)(C)C)c1`, the AC50 in assay [1] was 20 µM (active); in [3], 30.1 µM (active); in assay [4], 29 µM (active); in [5] it was 14.9 µM (active); in assay [6], 20 µM (active); in assay [7] it was 29.5 µM (active). Besides, the AC50 is 32 µM (active) in assay [8]; 33.9 µM (active) in [9]; 37.7 µM (active) in [10]; 29.5 µM (active) in [12]; 30.4 µM (active) in [13]; 31 µM (active) in [14]. For the same molecule, the AC50 in assay [15] was 36 µM (active); in [16] it was 29.8 µM (active); in [17] it was 27.9 µM (active); in [18], 28.7 µM (active); in assay [19], 28.2 µM (active). Also, the outcome in assay [2] and in [11] was inactive.
Regarding `OC(O)C(F)(F)C(F)(F)F`, the result in assay [1], in assay [2], in assay [20], in assay [3], in assay [4] and in assay [6] was inactive. In addition, the outcome in assay [7], in assay [8], in assay [9], in assay [10], in [11] and in assay [12] was inactive. The outcome in assay [13], in assay [14], in assay [15], in assay [17], in assay [18] and in [19] was inactive.
With `OCC(O)CC(F)(F)C(F)(F)C(F)(F)C(F)(F)C(F)(F)C(F)(F)C(F)(F)C(F)(F)F` (configuration not stated), the outcome in assay [1], in assay [2], in assay [20], in [3], in assay [4] and in assay [6] was inactive. The outcome in assay [7], in assay [8], in assay [9], in assay [10], in [11] and in assay [12] was inactive. Besides, the outcome in assay [13], in assay [14], in assay [15], in assay [17], in assay [18] and in [19] was inactive.
On to `NCC(F)(F)C(F)(F)C(F)(F)C(F)(F)C(F)(F)C(F)(F)C(F)(F)C(F)(F)F`, for which the result in assay [1], in assay [2], in [20], in [3], in assay [4] and in [6] was inactive. For the same molecule, the result in assay [7], in assay [8], in [9], in [10], in assay [11] and in [12] was inactive. The result in assay [13], in assay [14], in assay [15], in assay [17], in assay [18] and in assay [19] was inactive.
Consider `O=C1c2c(O)ccc(Nc3ccc(CCO)cc3)c2C(=O)c2c([N+](=O)[O-])ccc(O)c21`, for which the result in assay [1], in assay [3], in assay [8], in [16], in [17] and in assay [18] was inactive. Besides, the outcome in assay [19] was inactive. The AC50 in assay [2] is 34.2 µM (active); in assay [4], 2.47 µM (active); in assay [5], 15.4 µM (active); in assay [6], 20 µM (active); in [7] it was 31.3 µM (active); in assay [9], 10.7 µM (active). Also, the concentration at half-maximal activity (AC50) in assay [10] is 31.1 µM (active); in assay [11] it was 34.8 µM (active); in assay [12], 3.43 µM (active); in [13], 26.6 µM (active); in [14], 20 µM (active); in [15] it was 20 µM (active).

Source of the values: PubChem BioAssay (EPA / NIEHS).
